# Source: ChEMBL document CHEMBL3433997, “St. Jude Leishmania screening dataset” (2016)
# Legend:
# Assay type in all cases: functional
# [1] = target: Solute carrier family 2, facilitated glucose transporter member 1 (Homo sapiens) (UniProt P11166); experiment: ST_JUDE_LEISH: Cytotoxicity at 2uM final concentration against transgenic Leishmania Mexicana promastigotes LmGLUT1 that are glucose transport deficient and complemented with the human glucose transporter GLUT1. Activity is measured by DNA content using SYBR green in vitro
# [2] = target: Hexose transporter 1 (Plasmodium falciparum) (UniProt O97467); experiment: ST_JUDE_LEISH: Cytotoxicity at 2uM final concentration against transgenic Leishmania Mexicana promastigotes LmPfHT that are glucose transport deficient and complemented with the Plasmodium falciparum hexose transporter. Activity is measured by DNA content using SYBR green in vitro
# [3] = target: Glucose transporter (Leishmania mexicana) (UniProt O61059); experiment: ST_JUDE_LEISH: Cytotoxicity at 2uM final concentration against transgenic Leishmania Mexicana promastigotes LmGT2 that are glucose transport deficient and complemented with the L. Mexicana glucose transporter 2. Activity is measured by DNA content using SYBR green in vitro
# Sequence of Solute carrier family 2, facilitated glucose transporter member 1 (Homo sapiens) (P11166 whole entry): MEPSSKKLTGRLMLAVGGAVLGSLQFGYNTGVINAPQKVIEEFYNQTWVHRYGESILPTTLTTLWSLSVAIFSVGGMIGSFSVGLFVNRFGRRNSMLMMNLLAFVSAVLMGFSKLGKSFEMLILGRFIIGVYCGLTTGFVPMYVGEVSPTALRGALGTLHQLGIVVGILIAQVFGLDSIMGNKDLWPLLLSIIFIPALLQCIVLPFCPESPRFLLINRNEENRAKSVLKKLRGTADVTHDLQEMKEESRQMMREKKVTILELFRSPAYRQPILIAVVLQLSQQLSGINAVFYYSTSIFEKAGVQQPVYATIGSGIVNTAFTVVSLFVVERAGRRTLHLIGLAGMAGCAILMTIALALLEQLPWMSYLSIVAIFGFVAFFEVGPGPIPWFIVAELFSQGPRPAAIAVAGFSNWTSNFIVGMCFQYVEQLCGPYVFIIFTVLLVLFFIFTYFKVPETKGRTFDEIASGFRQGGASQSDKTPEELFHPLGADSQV
SMILES,inhibition [1] [%],inhibition [2] [%],inhibition [3] [%]
COc1ccccc1CNC(=O)c1cc(OC)c(OC)cc1NC(=O)c1cccs1,10.5,6,4.4
Cc1cc(N2CCCC2)nc(Nc2ccc(NC(=O)c3ccccc3C)cc2)n1,-1.05,6.45,0.46
O=c1cc(NCCCNCc2cc(Cl)cc(Cl)c2OCc2ccc(Cl)cc2)[nH]c2ccccc12,1.67,0.9,3.19
COc1ccc(-c2nc3cc4ccccc4nc3[nH]2)c(OCC(O)CNC(C)C)c1 (centres undefined),-1.53,1.33,1.21
COc1ccc(NC(=O)CCNc2ccnc(NCCc3ccc(F)cc3)n2)cc1,2.48,2.27,1.75
CCc1cccc(-c2cc(N)n(C)c3nc(N)nc(=O)c2-3)c1,-0.01,0.41,-1.13
COc1ccc(-c2ccc(NC(=O)c3cccc(Cl)c3)cc2)cc1CN(C)CCO,1.99,0.94,-1.71
Cc1cccc2nc(-c3cccc(-c4cccc(NC(=O)NCc5ccccc5)c4)c3)[nH]c12,3.73,5.29,-4.27
CC(=O)Nc1cccc(-c2cnc(N)c3cc(-c4ccc5c(c4)OCO5)ccc23)c1,7.5,7.74,5.76
COc1cc(NC(=O)/C=C/c2ccccc2OC(F)(F)F)cc(OCCN2CCN(CCN3CCOCC3)CC2)c1,3.4,3.05,2.34
COc1cc(Nc2nc(N)n(C(=O)c3ccc4c(c3)OCO4)n2)cc(OC)c1OC,15.3,9.11,0.33
Cc1cccc(-c2cccc3c(NC(=O)N4CCc5cc6nccc(N7CCN8CCC[C@H]8C7)c6cc54)cccc23)n1,0.18,0.95,1.48
O=C(N[C@H]1CCN(Cc2ccc(OCCCN3CCCCC3)cc2)C1)c1ccc(Oc2ccccc2)cc1,72.1,19.9,13.7
Fc1ccc2ncc(Cl)c(CCN3CCC(NCc4cc5c(cn4)OCCO5)CC3)c2c1,11,11.7,-0.41
CC(C)C[C@H](NC(=O)OC(C)(C)C)C(=O)Nc1ccc(Cc2ccc(NC(=O)[C@H](CC(C)C)NC(=O)OC(C)(C)C)cc2)cc1,3.16,3.22,2.99
CC(C)NCc1ccc(OCc2cccc(COc3ccc(CNC(C)C)cc3I)c2)c(I)c1,112,109,113
Cc1noc(NC(=O)c2sc3ccccc3c2O)c1C,1.04,0.61,-0.8
CCN(CC)CCCC(C)Nc1cc(C)nc2cc(Cl)ccc12 (centres undefined),0.9,1.6,0.08
